# Reference: PubChem BioAssay (Tox21)
# Records with an inconclusive call do not appear. Entries that show only a call come without a potency. Active and inactive are the calls of the source. Calls follow the shape of the full dose curve.
# Assay: qHTS assay for small molecule disruptors of the mitochondrial membrane potential - cell viability (AID 720634);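 also: human HepG2 liver cancer cells; nearly all actives have a fitted effect of over 20% in size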
# Conditions: HepG2 viability, ATP luminescence (CellTiter-Glo), 1 h; series mostly up to 83.2 µM
# Text: U.S. Tox21 Program National Center for Advancing Translational Sciences [NCATS] NIH Chemical Genomics Center [NCGC] U.S. Environmental Protection Agency [EPA] National Institutes of Environmental Health Sciences [NIEHS] National Toxicology Program [NTP] U.S. Food and Drug Administration [FDA] Tox21 Assay Overview: Mitochondrial membrane potential (MMP), one of the parameters for mitochondrial function, is generated by mitochondrial electron transport chain that creates an electrochemical gradient by a series of redox reactions. This gradient drives the synthesis of ATP, a crucial molecule for various cellular processes. Measuring MMP in living cells is commonly used to assess the effect of chemicals on mitochondrial function; decreases in MMP can be detected using lipophilic cationic fluorescent dyes. […] The dye accumulates in the mitochondria of healthy cells as aggregates, with red fluorescence. The mitochondrial potential decreases and the dye could not accumulate in the mitochondria and remains in the cytoplasm in monomers, with green fluorescence. In addition to the mitochondrial potential assay, these cells were also used to test the cytotoxicity by determining the cell viability in the culture based on the quantitation of ATP present. The cytotoxicity was measured in the same assay well of MMP assay.
# Tox21 Assay Protocol Summary: 2,000 HepG2 cells in 5 uL/well were dispensed into black, clear-bottom 1536-well plates using a Multidrop Combi (Thermo Scientific) dispenser. The assay plates were incubated for an overnight at 37 C to allow cells to attach to the wells, followed by the transfer of 23 nL compound or DMSO vehicle by a pin tool (Kalypsys). The plates were incubated for 1 hr at 37 C and 5% CO2, followed by the addition of 5 uL of 2X m-MPI dye into each well using Flying Reagent Dispenser (Aurora Discovery) and then CellTiter-Glo reagent was added at 4 uL/well and incubated 30 min at room temperature. Then luminescence intensity was quantified on a ViewLux CCD-based plate reader.
row,SMILES,Potency
1,CC1CC(OC(=O)C(O)c2ccccc2)CC(C)(C)C1 (stereo not given),inactive
2,OC1OC[C@@H](O)[C@H](O)[C@@H]1O (stereo not given in full),inactive
3,OC[C@H]1OC([S-])[C@H](O)[C@@H](O)[C@@H]1O.[Au+] (stereo not given in full),inactive
4,COc1ccc(/C=C/C(=O)OCCC(C)C)cc1,inactive
5,O=C(O)CCC/C=C\C[C@@H]1[C@@H](/C=C/[C@@H](O)COc2cccc(Cl)c2)[C@H](O)C[C@@H]1O,inactive
6,Cc1c(O)cc2c(c1C)O[C@](C)(CCC[C@H](C)CCC[C@H](C)CCCC(C)C)CC2,inactive
7,CC(=O)c1ccc2c(c1)N(CCCN1CCN(CCO)CC1)c1ccccc1S2,inactive
8,N[C@H](CC(=O)O)C(=O)O,inactive
9,O=C1N=C2SCCN2C(=O)C1Cc1ccc(Cl)cc1 (stereo not given),inactive
10,CO[C@@H]1[C@@H](O[C@@H]2O[C@H](C)[C@@H](O[C@H]3C[C@@](C)(O)[C@@H](OC(=O)CC(C)C)[C@H](C)O3)[C@H](N(C)C)[C@H]2O)[C@@H](CC=O)C[C@@H](C)[C@@H](O)/C=C/C=C/C[C@@H](C)OC(=O)C[C@H]1O,inactive
11,C=CC[C@@H]1/C=C(\C)C[C@H](C)C[C@H](OC)[C@H]2O[C@@](O)(C(=O)C(=O)N3CCCC[C@H]3C(=O)O[C@H](/C(C)=C/[C@@H]3CC[C@@H](O)[C@H](OC)C3)[C@H](C)[C@@H](O)CC1=O)[C@H](C)C[C@@H]2OC,inactive
12,C=C1CC2C3CCC4=CC(=O)C=C[C@]4(C)[C@@]3(F)[C@@H](O)C[C@]2(C)[C@@]1(O)C(=O)COC(C)=O (stereo not given in full),inactive
13,CCOC(=O)O[C@]1(C(=O)COC(=O)CC)CC[C@H]2[C@@H]3CCC4=CC(=O)C=C[C@]4(C)[C@H]3[C@@H](O)C[C@@]21C,inactive
14,OCC(S)CS (stereo not given),inactive
15,COc1cc(S(C)=O)ccc1-c1nc2ncccc2[nH]1 (stereo not given),inactive
16,CO[C@H]1C[C@@H]2CC[C@@H](C)[C@@](O)(O2)C(=O)C(=O)N2CCCC[C@H]2C(=O)O[C@H]([C@H](C)C[C@@H]2CC[C@@H](OC(=O)C(C)(CO)CO)[C@H](OC)C2)CC(=O)[C@H](C)/C=C(\C)[C@@H](O)[C@@H](OC)C(=O)[C@H](C)C[C@H](C)/C=C/C=C/C=C/1C,inactive
17,O=C(CCCN1CCC(C(=O)c2ccc(F)cc2)CC1)c1ccc(F)cc1,inactive
18,O=C(O)CO.[NH2-].[NH2-].[Pt+2],inactive
19,CC(C)(C)NCC(O)c1ccc(O)c(CO)n1 (stereo not given),inactive
20,NCCCC[C@H](NC(=O)[C@@H]1CCCN1C(=O)[C@@H]1CSSC[C@H](N)C(=O)N[C@@H](Cc2ccccc2)C(=O)N[C@@H](Cc2ccccc2)C(=O)N[C@@H](CCC(N)=O)C(=O)N[C@@H](CC(N)=O)C(=O)N1)C(=O)NCC(N)=O,inactive

row,SMILES,Potency
1,CCC(=O)OCC(=O)[C@@]1(OC(=O)CC)[C@H](C)C[C@H]2[C@H]3[C@H]([C@@H](O)C[C@@]21C)[C@@]1(C)C=CC(=O)C=C1C[C@H]3Cl,inactive
2,O=C(O)[C@H](CC(=O)N1C[C@H]2CCCC[C@H]2C1)Cc1ccccc1,inactive
3,CC(C)(C)CC(=O)OCC(=O)[C@@]12OC(C)(C)O[C@@H]1C[C@H]1[C@@H]3CCC4=CC(=O)C=C[C@]4(C)[C@@]3(F)[C@@H](O)C[C@@]12C,inactive
4,NCCC(=O)[N-][C@@H](Cc1cnc[nH]1)C(=O)O.[Zn],inactive
5,CNC(=O)[C@H](Cc1c[nH]c2ccccc12)NC(=O)[C@@H](CC(=O)NO)CC(C)C,inactive
6,OC(CN1CCCCC1)c1cc(-c2ccccc2)on1 (stereo not given),inactive
7,CN1CCN(CCCN2c3ccccc3Sc3ccccc32)CC1,inactive
8,COc1cc(C)c(/C=C/C(C)=C/C=C/C(C)=C/C(=O)O)c(C)c1C,inactive
9,COc1cc(NCCCC(C)N)c2ncccc2c1 (stereo not given),inactive
10,C/C=C1\NC(=O)[C@H]2CSSCC/C=C/[C@H](CC(=O)N[C@H](C(C)C)C(=O)N2)OC(=O)C(C(C)C)NC1=O (stereo not given in full),inactive
11,O=P(O)(O)OC[C@H]1O[C@](O)(COP(=O)(O)O)[C@@H](O)[C@@H]1O,inactive
12,CCN(CC)CCOC(=O)c1cccnc1,inactive
13,CCc1ccc2c(c1)N(CC(C)CN(C)C)c1ccccc1S2 (stereo not given),inactive
14,N=C(N)c1ccc(OCCCOc2ccc(C(=N)N)cc2Br)c(Br)c1,inactive
15,CC(=O)OCC(=O)[C@@]1(O)[C@H](C)C[C@H]2[C@@H]3C[C@H](F)C4=CC(=O)C=C[C@]4(C)[C@H]3[C@@H](O)C[C@@]21C,inactive
16,O=S(=O)(O)CCCS(=O)(=O)O,inactive
17,C[C@]12CC[C@@H]3c4ccc(OC(=O)c5ccccc5)cc4CC[C@H]3[C@@H]1CC[C@@H]2O,inactive
18,CC(=O)N(CC(C)C(=O)O)c1c(I)cc(I)c(N)c1I (stereo not given),inactive
19,N#CC(c1ccc(Cl)cc1)c1c(Cl)cc(-n2ncc(=O)[nH]c2=O)cc1Cl (stereo not given),inactive
20,NC(Cc1ccccc1)C(=O)O (stereo not given),inactive
